# Inconclusive results are not listed. A call without a number means that no potency is given here. Values without a mark were called inactive. Active and inactive are the calls of the source. Unless noted, calls follow the shape of the dose curve; as a rule, active = well fitted curve in the direction sought with a large enough effect in the repeat runs; inconclusive = weak or mixed curves; inactive = no such curve, though single readings can be large; an effect the other way counts as inactive or inconclusive.
# How the values were obtained:
# [1] = qHTS assay to identify small molecule agonists of the vitamin D receptor (VDR) signaling pathway - cell viability counter screen (AID 743224); also: nearly all actives have a fitted effect of over 50% in size; also: potency is read from the fitted curve at half-maximal effect; as to activity change, negative = cytotoxicity: series mostly up to about 63 µM
# Method in brief: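 Counter screen for cytotoxicity: VDR-bla cells at 2,000 cells/well, 16 h compound exposure, then CellTiter-Glo luminescence after the beta-lactamase measurement.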
# [2] = qHTS assay to identify small molecule antagonists of the vitamin D receptor (VDR) signaling pathway - cell viability counter screen (AID 743225); also: nearly all actives have a fitted effect of over 50% in size
# Method in brief: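 HEK293T VDR-bla; cpd + 1a,25-(OH)2D3 3 nM final, 16 h 37C/5% CO2; B/G FRET substrate 2 h RT; then CellTiter-Glo 30 min RT, luminescence.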
# [3] = qHTS assay to identify small molecule agonists of the NFkB signaling pathway - cell viability counter screen (AID 1159515; calls by dose curve; also: nearly all actives have a fitted effect of over 55% in size; also: potency is read from the fitted curve at half-maximal effect; as to activity, negative = cytotoxic: series mostly up to about 61 µM)
# Method in brief: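 Counter screen run alongside the NFkB-bla agonist assay: ME-180 reporter cells exposed to compounds for 5 hr, then lysed with CellTiter-Glo in the same wells. Luminescence, read after 30 min, reflects viable cells.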
# [4] = qHTS assay to identify small molecule agonists of the endoplasmic reticulum stress response signaling pathway (AID 1159516; active = well fitted activation curve with a large enough effect in the signal ratio in the repeat runs, not every such curve was filed as active; the % refers to the signal ratio)
# Method in brief: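 For this screen, HeLa cells stably carrying beta-lactamase under the ER stress response element received test compounds, positive controls or DMSO for 5 hr at 37 C; B/G FRET substrate was then added and dual-wavelength emission recorded.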
# [5] = qHTS assay to identify small molecule agonists of the endoplasmic reticulum stress response signaling pathway - cell viability counter screen (AID 1159517; calls by dose curve; also: nearly all actives have a fitted effect of over 50% in size; also: potency is read from the fitted curve at half-maximal effect; as to activity change, negative = cytotoxicity: series mostly up to about 61 µM)
# Method in brief: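 Cpd-treated ESRE-bla HeLa (5 hr, 37 C) → LiveBLAzer 2 hr RT → CellTiter-Glo 30 min RT → luminescence.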
# [6] = qHTS assay to identify small molecule antagonists of the retinoid-related orphan receptor gamma (ROR-gamma) signaling pathway - cell viability counter screen (AID 1159520); also: nearly all actives have a fitted effect of over 50% in size; also: potency is read from the fitted curve at half-maximal effect
# Method in brief: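 Tet-on ROR gamma CHO cells (1,000/well) were plated 4 hr, given compounds in DMSO for 2 hr at 37 C, then induced with 1 uM final doxycycline for 16 hr. Viability was read as ATP by CellTiter-Glo luminescence after 30 min.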
# [7] = target: Nuclear receptor ROR-gamma (Homo sapiens) (UniProt P51449); experiment: qHTS assay to identify small molecule antagonists of the retinoid-related orphan receptor gamma (ROR-gamma) signaling pathway (AID 1159521; also: nearly all actives have a fitted effect of over 50% in size; also: potency is read from the fitted curve at half-maximal effect;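 as to activity change, negative = inhibition: CHO cells with doxycycline inducible ROR-gamma driving an RORE luciferase reporter; top concentration of the series differs between compounds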)
# Method in brief: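 Cells were plated, rested 4 h at 37 C, exposed to compounds for 2 h, then given 1 uM final doxycycline hyclate to induce RORγ expression. After 16 h, ONE-Glo luminescence from the ROR response element reporter was measured.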
# [8] = qHTS assay to identify small molecule agonists of the AP-1 signaling pathway (AID 1159526; calls by dose curve)
# [9] = qHTS assay to identify small molecule agonists of the AP-1 signaling pathway - cell viability counter screen (AID 1159525; calls by dose curve; also: nearly all actives have a fitted effect of over 55% in size)
# Method in brief: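 Each titration point was normalised to DMSO and tetra n-octyl ammonium bromide controls. The read was Cell Titer Glo luminescence after 30 min at RT, following 5 h compound exposure of ME-180 AP-1-bla cells at 37 °C.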
# [10] = target: Retinoic acid receptor RXR-alpha (Homo sapiens) (UniProt P19793); experiment: qHTS assay to identify small molecule agonists of the RXR signaling pathway (AID 1159527; calls by dose curve; also: nearly all actives have a fitted effect of over 35% in size)
# Retinoic acid receptor RXR-alpha (Homo sapiens), sequence (P19793 whole entry, looked up): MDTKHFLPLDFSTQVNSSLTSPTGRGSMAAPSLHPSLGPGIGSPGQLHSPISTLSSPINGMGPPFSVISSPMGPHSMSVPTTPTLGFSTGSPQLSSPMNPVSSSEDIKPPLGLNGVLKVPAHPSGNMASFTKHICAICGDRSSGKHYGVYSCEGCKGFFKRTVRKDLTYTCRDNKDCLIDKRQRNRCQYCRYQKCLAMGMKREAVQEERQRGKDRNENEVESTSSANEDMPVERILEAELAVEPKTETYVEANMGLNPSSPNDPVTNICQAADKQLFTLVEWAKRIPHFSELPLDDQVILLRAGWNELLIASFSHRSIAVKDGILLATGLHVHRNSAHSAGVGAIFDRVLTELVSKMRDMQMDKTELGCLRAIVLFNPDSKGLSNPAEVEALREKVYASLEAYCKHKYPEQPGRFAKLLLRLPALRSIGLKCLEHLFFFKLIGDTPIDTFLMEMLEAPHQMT
# Method in brief: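 Cells plated at 2,000/well, rested 5 hr at 37 C, pin-dosed with DMSO compound solutions, incubated 16 hr, then loaded with B/G FRET substrate for 2 hr at RT before dual-emission fluorescence reading.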
smiles,measurement,setting,value
CN(C)c1ccc(/C=C/c2ccc([N+](=O)[O-])cc2)cc1,"activity change, negative = cytotoxicity",[1],-5.5% [at 5.95 µM]
same,"viability change, negative = cytotoxic",[2],7.13% [at 6.95 µM]
same,"activity, negative = cytotoxic",[3],-0.218% [at 6.95 µM]
same,activation,[4],-8.84% [at 6.95 µM]
same,"activity change, negative = cytotoxicity",[5],15.7% [at 6.95 µM]
same,"activity, negative = cytotoxicity",[6],1.18% [at 8.39 µM]
same,"activity change, negative = inhibition",[7],127% [at 8.39 µM]
same,activation,[8],-11.3% [at 6.97 µM]
O=C(OCCCCCCOC(=O)c1ccccc1)c1ccccc1,Potency,[1],43.6 µM (active)
same,Potency,[2],inactive
same,Potency,[3],inactive
same,Potency,[4],inactive
same,Potency,[5],inactive
same,Potency,[6],inactive
same,Potency,[7],inactive
same,Potency,[9],inactive
O=C(O)C1(C(=O)O)CCC1.[NH2-].[NH2-].[Pt+2],Potency,[1],inactive
same,Potency,[2],inactive
same,Potency,[3],inactive
same,Potency,[4],inactive
same,Potency,[5],inactive
same,Potency,[6],inactive
same,Potency,[7],inactive
same,Potency,[8],inactive
same,Potency,[10],inactive
CN1CCN(C(c2ccccc2)c2ccccc2)CC1,Potency,[1],inactive
same,Potency,[2],inactive
same,Potency,[3],inactive
same,Potency,[4],inactive
same,Potency,[5],inactive
same,Potency,[6],inactive
same,Potency,[7],inactive
same,Potency,[10],inactive
CCCCCCOC(=O)NC(=N)c1ccc(NCc2nc3cc(C(=O)N(CCC(=O)OCC)c4ccccn4)ccc3n2C)cc1,Potency,[1],29.8 µM (active)
same,Potency,[3],19 µM (active)
same,Potency,[4],inactive
same,Potency,[5],21.3 µM (active)
same,Potency,[6],inactive
same,Potency,[7],11.9 µM (active)
CCCCCCCCCCCCCCCCOS(=O)(=O)O,Potency,[3],inactive
same,Potency,[4],inactive
same,Potency,[5],inactive
same,Potency,[6],inactive
same,Potency,[7],inactive
Cc1cc(N)c2cc(NC(=O)Nc3ccc4nc(C)cc(N)c4c3)ccc2n1,Potency,[3],inactive
same,Potency,[4],inactive
same,Potency,[5],inactive
same,Potency,[6],inactive
Clc1ccc2c(c1)CCc1cccnc1C2=C1CCNCC1,Potency,[3],inactive
same,Potency,[4],inactive
same,Potency,[5],inactive
same,Potency,[6],inactive
same,Potency,[7],inactive
same,Potency,[8],inactive
COc1cc2c(cc1OC)C(C(C(=O)N(CCc1ccc(OC)c(OC)c1OC)CCc1ccc(OC)c(OC)c1OC)c1ccccc1)=NCC2 (configuration not stated),Potency,[1],inactive
same,Potency,[2],inactive
same,Potency,[3],inactive
same,Potency,[4],inactive
same,Potency,[5],inactive
same,Potency,[6],inactive
same,Potency,[7],inactive
same,Potency,[8],inactive
same,Potency,[10],inactive
Cc1oc2c(NC(=O)c3c(Cl)cccc3Cl)cccc2c1C(C)(C)O,Potency,[3],inactive
same,Potency,[4],inactive
same,Potency,[5],inactive
same,Potency,[6],inactive
same,Potency,[7],27.3 µM (active)
same,Potency,[8],inactive
CCC(Cl)CCC(Cl)C(Cl)CC(Cl)C(Cl)C(Cl)CCl (configuration not stated),Potency,[2],inactive
same,Potency,[3],inactive
same,Potency,[4],inactive
same,Potency,[5],inactive
same,Potency,[6],inactive
same,Potency,[7],inactive
same,Potency,[10],inactive
CCN(CC)c1ccc2c(-c3ccccc3C(=O)O)c3ccc(=[N+](CC)CC)cc-3oc2c1,Potency,[2],inactive
same,Potency,[3],inactive
same,Potency,[4],inactive
same,Potency,[5],inactive
same,Potency,[6],19.3 µM (active)
same,Potency,[7],inactive
same,Potency,[9],inactive
O[C@@H](COc1cccc2ncccc12)CN1CCN(C2c3ccccc3[C@@H]3[C@H](c4ccccc42)C3(F)F)CC1 (some centres not stated),Potency,[3],inactive
same,Potency,[4],inactive
same,Potency,[5],inactive
same,Potency,[6],inactive
same,Potency,[7],inactive
same,Potency,[8],inactive
CC(C)Nc1ccc(NC(C)C)c2c1C(=O)c1ccccc1C2=O,Potency,[1],inactive
same,Potency,[2],inactive
same,Potency,[3],inactive
same,Potency,[4],inactive
same,Potency,[5],inactive
same,Potency,[6],28.4 µM (active)
same,Potency,[7],25.3 µM (active)
same,Potency,[9],inactive
CN(Cc1ccc(C(C)(C)C)cc1)Cc1cccc2ccccc12,Potency,[3],21.3 µM (active)
same,Potency,[4],inactive
same,Potency,[5],inactive
same,Potency,[6],inactive
same,Potency,[7],inactive
C=C1C(=C/C=C2\CCC[C@]3(C)[C@@H]([C@H](C)/C=C/[C@@H](O)C4CC4)CC[C@@H]23)C[C@@H](O)C[C@@H]1O,Potency,[1],inactive
same,Potency,[3],inactive
same,Potency,[4],inactive
same,Potency,[5],inactive
same,Potency,[6],inactive
same,Potency,[7],13.3 µM (active)
C[C@@H]1C[C@H]2O[C@@]3(O[C@@H]2C(C)(C)O)[C@H](O)[C@@]2(C)[C@@H]4CC[C@H]5C(C)(C)[C@@H](O[C@@H]6OC[C@@H](O)[C@H](O)[C@H]6O)CC[C@@]56C[C@@]46CC[C@]2(C)[C@@H]13,Potency,[1],inactive
same,Potency,[2],inactive
same,Potency,[3],inactive
same,Potency,[4],inactive
same,Potency,[5],inactive
same,Potency,[6],inactive
same,Potency,[7],inactive
same,Potency,[9],inactive
C=CC(=O)OCCOCCOC(=O)C=C,Potency,[3],inactive
same,Potency,[4],inactive
same,Potency,[5],inactive
same,Potency,[6],13.7 µM (active)
COc1ccc(C(=O)Nc2nc3ccccc3c(NCc3ccccc3)c2C#N)cc1,Potency,[1],inactive
same,Potency,[2],inactive
same,Potency,[3],inactive
same,Potency,[4],inactive
same,Potency,[5],inactive
same,Potency,[6],inactive
same,Potency,[7],inactive
same,Potency,[9],inactive
O=C(CS)Nc1ccccc1,Potency,[1],inactive
same,Potency,[2],inactive
same,Potency,[3],inactive
same,Potency,[4],inactive
same,Potency,[5],inactive
same,Potency,[6],inactive
same,Potency,[7],inactive
same,Potency,[8],inactive
O=C1OC(=O)C2C3C=CC(C3)C12 (configuration not stated),Potency,[1],inactive
same,Potency,[2],inactive
same,Potency,[3],inactive
same,Potency,[4],inactive
same,Potency,[5],inactive
same,Potency,[6],inactive
same,Potency,[7],inactive
same,Potency,[8],inactive
CCCCCCCC#N,Potency,[2],inactive
same,Potency,[3],inactive
same,Potency,[4],inactive
same,Potency,[5],inactive
same,Potency,[6],inactive
same,Potency,[7],inactive
same,Potency,[9],inactive
C1CCCNCCC1,Potency,[1],inactive
same,Potency,[2],inactive
same,Potency,[3],inactive
same,Potency,[4],inactive
same,Potency,[5],inactive
same,Potency,[6],inactive
same,Potency,[7],inactive
same,Potency,[8],inactive
same,Potency,[10],inactive
C#CCN(C)CCCOc1ccc(Cl)cc1Cl,Potency,[1],inactive
same,Potency,[2],inactive
same,Potency,[3],inactive
same,Potency,[4],inactive
same,Potency,[5],inactive
same,Potency,[6],inactive
same,Potency,[7],inactive
same,Potency,[8],inactive
same,Potency,[10],inactive
CN1CCC(N(Cc2cccs2)c2ccccc2)CC1,Potency,[1],33.5 µM (active)
same,Potency,[2],inactive
same,Potency,[3],inactive
same,Potency,[4],inactive
same,Potency,[5],inactive
same,Potency,[6],inactive
same,Potency,[7],inactive
same,Potency,[9],inactive
CN(C)c1ccc(C(c2ccccc2)c2ccc(N(C)C)cc2)cc1,Potency,[1],inactive
same,Potency,[2],inactive
same,Potency,[3],inactive
same,Potency,[4],inactive
same,Potency,[5],inactive
same,Potency,[6],inactive
same,Potency,[7],27.3 µM (active)
same,Potency,[8],inactive
CCCCC(CC)CN1C(=O)C2C3C=CC(C3)C2C1=O (configuration not stated),Potency,[3],inactive
same,Potency,[4],inactive
same,Potency,[5],inactive
same,Potency,[6],inactive
same,Potency,[7],inactive
CCOC(=O)NCCOc1ccc(Oc2ccccc2)cc1,Potency,[1],inactive
same,Potency,[2],inactive
same,Potency,[3],inactive
same,Potency,[4],inactive
same,Potency,[5],inactive
same,Potency,[6],inactive
same,Potency,[7],43.3 µM (active)
same,Potency,[9],inactive
CCOC(=O)C(O)c1ccccc1 (configuration not stated),Potency,[1],inactive
same,Potency,[2],inactive
same,Potency,[3],inactive
same,Potency,[4],inactive
same,Potency,[5],inactive
same,Potency,[6],inactive
same,Potency,[7],inactive
same,Potency,[8],inactive
same,Potency,[10],inactive
